From PubChem BioAssay (NCI)
About 83,000 compounds went through this panel and 20% of them were active in at least one assay; those are over-represented in the sample as a whole.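 Assay: single dose, 48 h. Readout: percent growth (0 = no net growth; negative = cell death). Active: <10.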 Values without a mark were called inactive. The source made the active and inactive calls.

Tests used:
Test in all cases: NCI-60 one-dose screen, 48 h (100 = growth as untreated, 0 = no growth, -100 = all killed)
Details in all cases: 10 µM unless noted
NCI-H23 lung = tested on: NCI-H23 lung
NCI-H226 lung = tested on: NCI-H226 lung
NCI-H322M lung = tested on: NCI-H322M lung
HOP-62 NSCLC = tested on: HOP-62 NSCLC
NCI-H460 lung = tested on: NCI-H460 lung
HOP-92 NSCLC = tested on: HOP-92 NSCLC
NCI-H522 lung = tested on: NCI-H522 lung
A549/ATCC NSCLC = tested on: A549/ATCC NSCLC
786-0 renal = tested on: 786-0 renal
COLO 205 colon = tested on: COLO 205 colon
DU-145 prostate = tested on: DU-145 prostate
K-562 leukemia = tested on: K-562 leukemia
MALME-3M melanoma = tested on: MALME-3M melanoma
MDA-MB-231 breast = tested on: MDA-MB-231 breast
RXF 393 renal = tested on: RXF 393 renal
SF-268 CNS = tested on: SF-268 CNS
SF-295 CNS = tested on: SF-295 CNS
SF-539 CNS = tested on: SF-539 CNS
UACC-257 melanoma = tested on: UACC-257 melanoma
M14 melanoma = tested on: M14 melanoma

## CN1CC(=O)N(O)C1(C)c1cccnc1 (stereo not given)
NCI-H23 lung
  growth: 104%
NCI-H226 lung
  growth: 94.7%
NCI-H322M lung
  growth: 98.7%
HOP-62 NSCLC
  growth: 95.6%
NCI-H460 lung
  growth: 105%
HOP-92 NSCLC
  growth: 116%
NCI-H522 lung
  growth: 95.2%
A549/ATCC NSCLC
  growth: 101%
786-0 renal
  growth: 99.5%
COLO 205 colon
  growth: 111%
DU-145 prostate
  growth: 115%
K-562 leukemia
  growth: 99.4%
MALME-3M melanoma
  growth: 102%
MDA-MB-231 breast
  growth: 113%
RXF 393 renal
  growth: 106%
SF-268 CNS
  growth: 106%
SF-295 CNS
  growth: 96.4%
SF-539 CNS
  growth: 98.3%
UACC-257 melanoma
  growth: 98.9%
M14 melanoma
  growth: 105%

## O=C1NC(=O)C(=Cc2cn(CCCCCCn3c4ccccc4c(=O)c4ccccc43)c3ccccc23)C(=O)N1
NCI-H23 lung
  growth: 82.5%
NCI-H226 lung
  growth: 67.2%
NCI-H322M lung
  growth: 85.8%
HOP-62 NSCLC
  growth: 86.7%
NCI-H460 lung
  growth: 34.2%
HOP-92 NSCLC
  growth: 96.1%
NCI-H522 lung
  growth: 73.3%
A549/ATCC NSCLC
  growth: 92.4%
786-0 renal
  growth: 96.8%
COLO 205 colon
  growth: 92.3%
DU-145 prostate
  growth: 96.8%
K-562 leukemia
  growth: 77.4%
MALME-3M melanoma
  growth: 95.8%
MDA-MB-231 breast
  growth: 69.1%
RXF 393 renal
  growth: 127%
SF-268 CNS
  growth: 94.5%
SF-295 CNS
  growth: 65.7%
SF-539 CNS
  growth: 93%
UACC-257 melanoma
  growth: 104%
M14 melanoma
  growth: 94.1%

## CC(=O)C(c1c(O)c2ccccc2oc1=O)c1cc(=O)oc2c1ccc1ccccc12 (stereo not given)
NCI-H23 lung
  growth: 100%
NCI-H226 lung
  growth: 90.7%
NCI-H322M lung
  growth: 106%
HOP-62 NSCLC
  growth: 90.9%
NCI-H460 lung
  growth: 102%
HOP-92 NSCLC
  growth: 65.4%
NCI-H522 lung
  growth: 96.2%
A549/ATCC NSCLC
  growth: 97%
786-0 renal
  growth: 96.3%
COLO 205 colon
  growth: 112%
DU-145 prostate
  growth: 115%
K-562 leukemia
  growth: 96.7%
MALME-3M melanoma
  growth: 98.7%
MDA-MB-231 breast
  growth: 89.8%
RXF 393 renal
  growth: 97%
SF-268 CNS
  growth: 103%
SF-295 CNS
  growth: 96.3%
SF-539 CNS
  growth: 92.7%
UACC-257 melanoma
  growth: 102%
M14 melanoma
  growth: 102%

## O=C(O)c1c(Cl)n(Cc2ccc(O)cc2)c2ccc(O)cc12
NCI-H23 lung
  growth: 113%
NCI-H226 lung
  growth: 97.2%
NCI-H322M lung
  growth: 96.3%
HOP-62 NSCLC
  growth: 93.7%
NCI-H460 lung
  growth: 106%
HOP-92 NSCLC
  growth: 65%
NCI-H522 lung
  growth: 83.4%
A549/ATCC NSCLC
  growth: 103%
786-0 renal
  growth: 108%
COLO 205 colon
  growth: 110%
DU-145 prostate
  growth: 111%
K-562 leukemia
  growth: 112%
MALME-3M melanoma
  growth: 106%
MDA-MB-231 breast
  growth: 102%
RXF 393 renal
  growth: 46.6%
SF-268 CNS
  growth: 101%
SF-295 CNS
  growth: 101%
SF-539 CNS
  growth: 98.8%
UACC-257 melanoma
  growth: 101%
M14 melanoma
  growth: 98%

## CC1=C(CCCOC(=O)[C@H](N)CC(C)C)C2=C(C)C3(CC3)[C@@](C)(O)C(=O)C2=C1
NCI-H23 lung
  growth: -27.6% (active)
NCI-H226 lung
  growth: 0.712% (active)
NCI-H322M lung
  growth: 18.5%
HOP-62 NSCLC
  growth: -13% (active)
NCI-H460 lung
  growth: 2.82% (active)
HOP-92 NSCLC
  growth: -13.6% (active)
NCI-H522 lung
  growth: 31.3%
A549/ATCC NSCLC
  growth: 0.0474% (active)
786-0 renal
  growth: 1.3% (active)
COLO 205 colon
  growth: -46.1% (active)
DU-145 prostate
  growth: 11.6%
K-562 leukemia
  growth: 101%
MALME-3M melanoma
  growth: -44.7% (active)
MDA-MB-231 breast
  growth: 11.5%
RXF 393 renal
  growth: -74.7% (active)
SF-268 CNS
  growth: 14.6%
SF-295 CNS
  growth: -5.7% (active)
SF-539 CNS
  growth: -7.07% (active)
UACC-257 melanoma
  growth: 24.4%
M14 melanoma
  growth: -33.2% (active)

## Cc1ccc2c(C(C[N+](=O)[O-])c3cccs3)c(-c3ccccc3)[nH]c2c1 (stereo not given)
NCI-H23 lung
  growth: 38.4%
NCI-H226 lung
  growth: 46.4%
NCI-H322M lung
  growth: 54.7%
HOP-62 NSCLC
  growth: 26.2%
NCI-H460 lung
  growth: 11.3%
HOP-92 NSCLC
  growth: 25.5%
NCI-H522 lung
  growth: -3.71% (active)
A549/ATCC NSCLC
  growth: 28.8%
786-0 renal
  growth: 38.6%
COLO 205 colon
  growth: 6.75% (active)
DU-145 prostate
  growth: 28.1%
K-562 leukemia
  growth: 10.8%
MALME-3M melanoma
  growth: 50.9%
MDA-MB-231 breast
  growth: 44.1%
RXF 393 renal
  growth: 13.8%
SF-268 CNS
  growth: 37.7%
SF-295 CNS
  growth: 7.69% (active)
SF-539 CNS
  growth: 6.62% (active)
UACC-257 melanoma
  growth: 30%
M14 melanoma
  growth: 19.4%

## COC(=O)[C@@H](C)C[C@H](Cc1ccccc1)NC(=O)c1csc([C@@H](C[C@H](C(C)C)N(C)C(=O)C2(NC(=O)[C@H]3CCCCN3C)CC2)OC(C)=O)n1
NCI-H23 lung
  growth: 15.7%
NCI-H226 lung
  growth: 50.8%
NCI-H322M lung
  growth: 44.8%
HOP-62 NSCLC
  growth: 9.05% (active)
NCI-H460 lung
  growth: 3.12% (active)
HOP-92 NSCLC
  growth: -3.99% (active)
NCI-H522 lung
  growth: 1.55% (active)
A549/ATCC NSCLC
  growth: 11.7%
786-0 renal
  growth: 17.6%
COLO 205 colon
  growth: -55% (active)
DU-145 prostate
  growth: 7.25% (active)
K-562 leukemia
  growth: 3.8% (active)
MALME-3M melanoma
  growth: 73.3%
MDA-MB-231 breast
  growth: 13.4%
RXF 393 renal
  growth: 77.5%
SF-268 CNS
  growth: 17.5%
SF-295 CNS
  growth: 4.29% (active)
SF-539 CNS
  growth: -10.4% (active)
UACC-257 melanoma
  growth: 56%
M14 melanoma
  growth: 0.0884% (active)

## COC(=O)[C@@H](C)C[C@H](Cc1ccc2ccccc2c1)NC(=O)c1csc([C@@H](C[C@H](C(C)C)N(C)C(=O)[C@@H](NC(=O)[C@H]2CCCCN2C)C(C)C)OC(C)=O)n1
NCI-H23 lung
  growth: 41.7%
NCI-H226 lung
  growth: 80.2%
NCI-H322M lung
  growth: 68.6%
HOP-62 NSCLC
  growth: 64.7%
NCI-H460 lung
  growth: 24.2%
HOP-92 NSCLC
  growth: -5.09% (active)
NCI-H522 lung
  growth: 22.2%
A549/ATCC NSCLC
  growth: 47.5%
786-0 renal
  growth: 26.5%
COLO 205 colon
  growth: -37.9% (active)
DU-145 prostate
  growth: 46.6%
K-562 leukemia
  growth: 25.7%
MALME-3M melanoma
  growth: 63.1%
MDA-MB-231 breast
  growth: 21.2%
RXF 393 renal
  growth: 49.1%
SF-268 CNS
  growth: 29.4%
SF-295 CNS
  growth: 56.7%
SF-539 CNS
  growth: 10.4%
UACC-257 melanoma
  growth: 77%
M14 melanoma
  growth: 24.6%
